In the supplement of paper PMC12808144 one finds cell viability data, which are given here for 20 compounds.

The structures appear in SMILES notation. Values without a mark were called inactive.

One experiment has as its system Mel-DCC-11-R. Briefly: cell viability relative to DMSO control (fraction of DMSO control); higher = less cytotoxic, active = 0.8 or less. The note with it: 1 µM; 120 h; vemurafenib co-treatment 0 µM. The protocol: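 Same 315-drug TargetMol library at 1 µM in duplicate, 120 h, ATPlite luminescence normalised to DMSO controls, on the vemurafenib-resistant subline Mel-DCC-11-R cultured alone or with 8 µM vemurafenib co-treatment (Mel-DCC-11-R + V).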
Turning to `C=CC(=O)Nc1cc(Nc2nccc(-c3cn(C)c4ccccc34)n2)c(OC)cc1N(C)CCN(C)C` [Osimertinib], the cell viability is 1.06.
As to `O=C(CCCCCCNC(=O)c1cnc(N(c2ccccc2)c2ccccc2)nc1)NO` [Rocilinostat], the cell viability was 0.681 (active).
Still for that read-out and setting: the result for `Cc1ccc(NC(=O)c2ccc(CN3CCN(C)CC3)cc2)cc1Nc1nc(-c2cccnc2)cs1` [Masitinib] reads 1.1.
Regarding `CCCc1cc(C)[nH]c(=O)c1CNC(=O)c1cc(-c2ccnc(N3CCN(C)CC3)c2)cc2c1cnn2C(C)C`, the cell viability is 0.999.
The same measure, in the same setting: the result for `CCc1c2c(nc3ccc(OC(=O)N4CCC(N5CCCCC5)CC4)cc13)-c1cc3c(c(=O)n1C2)COC(=O)[C@]3(O)CC.Cl.O.O.O` [Irinotecan hydrochloride trihydrate] reads 1.32; that for `O=C(O)CCc1nc2ccccc2[nH]1` [Procodazole], 1.09.
On the same count and under the same terms, as for `CCCCCOC(=O)Nc1nc(=O)n([C@@H]2O[C@H](C)[C@@H](O)[C@H]2O)cc1F` [Capecitabine], the figure is 1.04; as for `CCCS(=O)(=O)Nc1ccc(F)c(C(=O)c2c[nH]c3ncc(-c4ccc(Cl)cc4)cc23)c1F` [Vemurafenib], 0.991.
Still for that read-out and setting: the result for `COC(=O)N[C@H](C(=O)N1CC2(CC2)C[C@H]1c1ncc(-c2ccc3c(c2)C(F)(F)c2cc(-c4ccc5nc([C@@H]6[C@H]7CC[C@H](C7)N6C(=O)[C@@H](NC(=O)OC)C(C)C)[nH]c5c4)ccc2-3)[nH]1)C(C)C` [Ledipasvir] reads 1.13; that for `O=C(Nc1c(Cl)cncc1Cl)c1ccc(OC(F)F)c(OCC2CC2)c1` [Roflumilast], 1.15; that for `C[C@@H](Oc1cc(-c2cnn(C3CCNCC3)c2)cnc1N)c1c(Cl)ccc(F)c1Cl` [Crizotinib], 1.16.
As for `CC(=O)Nc1cccc(-n2c(=O)n(C3CC3)c(=O)c3c(Nc4ccc(I)cc4F)n(C)c(=O)c(C)c32)c1` [Trametinib], the cell viability was 0.206 (active).
Regarding `NC(=O)c1cccc2cn(-c3ccc([C@@H]4CCCNC4)cc3)nc12` [Niraparib], the cell viability was 1.06.
Still for that read-out and setting: as for `COC(=O)C[C@](O)(CCCC(C)(C)O)C(=O)O[C@@H]1C(OC)=CC23CCCN2CCc2cc4c(cc2[C@H]13)OCO4` (stereo not given in full) [Homoharringtonine], the figure is 0.0454 (active).
Still for that read-out and setting: as for `CCS(=O)(=O)N1CC(CC#N)(n2cc(-c3ncnc4[nH]ccc34)cn2)C1` [Baricitinib], the figure is 1; as for `CCCCCCCCCCCCCCCCCCOCC(O)CO` (stereo not given) [Batyl alcohol], 0.92.
Same read-out and setting: the result for `CC(C)C[C@H](NC(=O)[C@@H](O)[C@H](N)Cc1ccccc1)C(=O)O` [Ubenimex] reads 1.12; that for `CC1(C)[C@@H](O[C@H]2O[C@H](C(=O)O)[C@@H](O)[C@H](O)[C@H]2OC2O[C@H](C(=O)O)[C@@H](O)[C@H](O)[C@H]2O)CC[C@]2(C)[C@H]3C(=O)C=C4[C@@H]5C[C@@](C)(C(=O)O)CC[C@]5(C)CC[C@@]4(C)[C@]3(C)CC[C@@H]12` (stereo not given in full) [Glycyrrhizin], 1.06.
In the case of `COc1cccc2c1C(=O)c1c(O)c3c(c(O)c1C2=O)C[C@@](O)(C(=O)CO)C[C@@H]3O[C@H]1C[C@H](N)[C@H](O)[C@H](C)O1.Cl` [Doxorubicin hydrochloride], the cell viability was 0.166 (active).
Same read-out and setting: as for `CCCCCCCCCCCCCCCC(=O)OC/C=C(C)/C=C/C=C(C)/C=C/C1=C(C)CCCC1(C)C` [Retinol palmitate], the figure is 1.02.

The experiment is the same for the next values; noted with them: 1 µM; 120 h; vemurafenib co-treatment 8 µM.
On to `C=CC(=O)Nc1cc(Nc2nccc(-c3cn(C)c4ccccc34)n2)c(OC)cc1N(C)CCN(C)C` [Osimertinib], for which the cell viability is 0.884.
Still for that read-out and setting: as for `O=C(CCCCCCNC(=O)c1cnc(N(c2ccccc2)c2ccccc2)nc1)NO` [Rocilinostat], the figure is 0.644 (active); as for `Cc1ccc(NC(=O)c2ccc(CN3CCN(C)CC3)cc2)cc1Nc1nc(-c2cccnc2)cs1` [Masitinib], 0.944; as for `CCCc1cc(C)[nH]c(=O)c1CNC(=O)c1cc(-c2ccnc(N3CCN(C)CC3)c2)cc2c1cnn2C(C)C`, 0.88.
The same measure, in the same setting: as for `CCc1c2c(nc3ccc(OC(=O)N4CCC(N5CCCCC5)CC4)cc13)-c1cc3c(c(=O)n1C2)COC(=O)[C@]3(O)CC.Cl.O.O.O` [Irinotecan hydrochloride trihydrate], the figure is 0.937; as for `O=C(O)CCc1nc2ccccc2[nH]1` [Procodazole], 1.
As to `CCCCCOC(=O)Nc1nc(=O)n([C@@H]2O[C@H](C)[C@@H](O)[C@H]2O)cc1F` [Capecitabine], the cell viability was 1.11.
Still for that read-out and setting: as for `CCCS(=O)(=O)Nc1ccc(F)c(C(=O)c2c[nH]c3ncc(-c4ccc(Cl)cc4)cc23)c1F` [Vemurafenib], the figure is 0.905.
Take `COC(=O)N[C@H](C(=O)N1CC2(CC2)C[C@H]1c1ncc(-c2ccc3c(c2)C(F)(F)c2cc(-c4ccc5nc([C@@H]6[C@H]7CC[C@H](C7)N6C(=O)[C@@H](NC(=O)OC)C(C)C)[nH]c5c4)ccc2-3)[nH]1)C(C)C` [Ledipasvir]: the cell viability is 0.51 (active).
Still for that read-out and setting: the result for `O=C(Nc1c(Cl)cncc1Cl)c1ccc(OC(F)F)c(OCC2CC2)c1` [Roflumilast] reads 1.31; that for `C[C@@H](Oc1cc(-c2cnn(C3CCNCC3)c2)cnc1N)c1c(Cl)ccc(F)c1Cl` [Crizotinib], 0.825; that for `CC(=O)Nc1cccc(-n2c(=O)n(C3CC3)c(=O)c3c(Nc4ccc(I)cc4F)n(C)c(=O)c(C)c32)c1` [Trametinib], 0.165 (active).
Same read-out and setting: the result for `NC(=O)c1cccc2cn(-c3ccc([C@@H]4CCCNC4)cc3)nc12` [Niraparib] reads 1.08; that for `COC(=O)C[C@](O)(CCCC(C)(C)O)C(=O)O[C@@H]1C(OC)=CC23CCCN2CCc2cc4c(cc2[C@H]13)OCO4` (stereo not given in full) [Homoharringtonine], 0.0543 (active); that for `CCS(=O)(=O)N1CC(CC#N)(n2cc(-c3ncnc4[nH]ccc34)cn2)C1` [Baricitinib], 1.22.
On the same count and under the same terms, the result for `CCCCCCCCCCCCCCCCCCOCC(O)CO` (stereo not given) [Batyl alcohol] reads 0.995.
As to `CC(C)C[C@H](NC(=O)[C@@H](O)[C@H](N)Cc1ccccc1)C(=O)O` [Ubenimex], the cell viability is 0.942.
On the same count and under the same terms, as for `CC1(C)[C@@H](O[C@H]2O[C@H](C(=O)O)[C@@H](O)[C@H](O)[C@H]2OC2O[C@H](C(=O)O)[C@@H](O)[C@H](O)[C@H]2O)CC[C@]2(C)[C@H]3C(=O)C=C4[C@@H]5C[C@@](C)(C(=O)O)CC[C@]5(C)CC[C@@]4(C)[C@]3(C)CC[C@@H]12` (stereo not given in full) [Glycyrrhizin], the figure is 1.19; as for `COc1cccc2c1C(=O)c1c(O)c3c(c(O)c1C2=O)C[C@@](O)(C(=O)CO)C[C@@H]3O[C@H]1C[C@H](N)[C@H](O)[C@H](C)O1.Cl` [Doxorubicin hydrochloride], 0.171 (active); as for `CCCCCCCCCCCCCCCC(=O)OC/C=C(C)/C=C/C=C(C)/C=C/C1=C(C)CCCC1(C)C` [Retinol palmitate], 0.978.
